This is part of a sample that, as a whole, favours compounds with a hit. Of some 79,000 tested, about 15% had one in any assay. Unmarked numbers belong to inactive results. Calls of active or inactive are those of the source. Rule as the data show it: active = growth inhibition above about 70%; inactive = the rest.
How the values were obtained:
[1] = NCI Yeast Anticancer Drug Screen. Data for the rad50 strain (AID 155);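 also: 0% = growth of vehicle-only cultures of the same strain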; details: S. cerevisiae rad50 strain growth inhibition; at 50.0 µM; stronger effect = higher value
Procedure, shortened: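 Compounds were tested on a yeast strain with an engineered DNA damage repair alteration; the reported value is growth inhibition normalised to vehicle treatment.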

[2] = NCI Yeast Anticancer Drug Screen. Data for the mec2-1 strain (AID 157); details: S. cerevisiae mec2-1 strain, at 50.0 µM, stronger effect = higher value
Procedure, shortened: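 Cells of the genetically defined mec2-1 yeast strain are incubated with test compound. Inhibition of growth is calculated against vehicle-treated controls.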

[3] = NCI Yeast Anticancer Drug Screen. Data for the sgs1 mgt1 strain (AID 161);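 also: 0% = growth of cultures given vehicle only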; details: S. cerevisiae sgs1 mgt1 strain, at 50.0 µM, stronger effect = higher value
Procedure, shortened: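 Inhibition of yeast growth, normalised to vehicle-treated controls, is reported for a strain bearing genetic alterations in DNA damage repair.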

[4] = NCI Yeast Anticancer Drug Screen. Data for the cln2 rad14 strain (AID 165);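 also: 0% = growth equal to vehicle treated cultures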; details: S. cerevisiae cln2 rad14 strain, at 50.0 µM, stronger effect = higher value
Procedure, shortened: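 The screen exposed genetically defined yeast (cln2 rad14) to test compounds and scored growth inhibition relative to vehicle-treated controls.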

[5] = NCI Yeast Anticancer Drug Screen. Data for the bub3 strain (AID 167); details: S. cerevisiae bub3 mutant strain, at 50.0 µM, stronger effect = higher value
Procedure, shortened: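 Growth of a checkpoint-deficient yeast mutant is measured after compound exposure. Values represent inhibition relative to vehicle.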

[6] = NCI Yeast Anticancer Drug Screen. Data for the mlh1 rad18 strain (AID 175); details: S. cerevisiae mlh1 rad18 strain growth inhibition; at 50.0 µM; stronger effect = higher value
Procedure, shortened: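 Compound-treated yeast growth, normalised to vehicle controls. Strain bears defined DNA repair mutations.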

SMILES	growth inhibition [1]	growth inhibition [2]	growth inhibition [3]	growth inhibition [4]	growth inhibition [5]	growth inhibition [6]
O=C(c1ccccc1)c1cccc2c1ccc1ccccc12	13.4%	38.9%	38.3%	17%	23.4%	32.5%
CC(=O)Oc1ccc2ccccc2c1CS(=O)(=O)O	5.6%	6.05%	10.9%	4.35%	3.35%	10.4%
COc1ccccc1/C=C1/Sc2scc(CC(=O)Nc3ccccc3)[n+]2C1=O	8.9%	4%	23.6%	17.7%	-4.7%	24.8%
COC(=O)CC1(O)C=C(C)C(=O)c2ccccc21 (configuration not stated)	4.9%	-5.7%	-19.2%	-19%	25.2%	-11.2%
CCCC1(c2ccccc2)OCC(CO)O1 (configuration not stated)	15%	9.35%	-17.4%	6.4%	4.1%	4.25%
CCN(CC)c1ccc(Br)cc1	32.9%	4%	4.55%	-2.5%	14.2%	33.9%
CCN(CC)C1Oc2cc3c(cc2C(c2cccc(OC)c2OC)C1C)OCO3 (configuration not stated)	28.4%	28.8%	46.5%	41.7%	41.9%	63.3%
CCCCCCC(=O)OC[n+]1ccc2c(C)c3[nH]c4ccc(OC)cc4c3c(C)c2c1	87% (active)	91.2% (active)	89.8% (active)	88.7% (active)	86% (active)	91.1% (active)
CCOC(=O)C(Cc1cc(N)c(O)c(N)c1)NC(C)=O (configuration not stated)	1.95%	-4.95%	-1.5%	6.8%	-1.45%	-0.85%
CCOC(=O)N1CCN(CCO)CC1	-19.9%	2.65%	2.35%	-34%	3.05%	-8.25%
Cc1cccc(C)c1NC(=O)Nc1cccc(O)c1	-1.4%	34.8%	13.5%	-4.4%	37.6%	26.4%
Cn1nc(-c2ccccc2)c(C(=O)/C=C/c2ccc(Cl)cc2)c(N2CCCC2)c1=O	-5.1%	-1.5%	-4.9%	-5.95%	14.8%	-10.1%
CC(=O)N(C)c1ccc(NC(=S)NC(=O)c2cccc([N+](=O)[O-])c2)cc1	3.55%	21.6%	6.9%	-4.15%	27.5%	7.05%
O=C1OC(=O)c2c1cccc2[N+](=O)[O-]	-7.55%	0%	-2.6%	-14.4%	-5.2%	2.7%
COc1cc(Cl)ccc1NC(=O)Oc1ccc2ccccc2c1	11.8%	14.2%	13%	9.2%	14.4%	9.4%
CSc1cc(C)n2nnnc2n1	1.25%	-11.9%	-3.2%	-27.2%	-3.75%	-0.3%
CC1CC[P+](C)(Cc2ccccc2)C1 (mixture of isomers)	8.7%	0.8%	-18.4%	1.9%	5.45%	18.6%
CCOC(=O)C1=C(c2ccccc2)OC(N)=C(C#N)C1c1ccccc1 (configuration not stated)	-16.9%	-8.4%	-17.6%	7.6%	25.3%	-4.85%
COc1ccc(C(O)C(=O)c2nc3ccc(Cl)cc3[nH]c2=O)cc1 (configuration not stated)	-30.1%	-28.6%	-22.2%	-33.7%	-16.6%	-20.2%

SMILES	growth inhibition [1]	growth inhibition [2]	growth inhibition [3]	growth inhibition [4]	growth inhibition [5]	growth inhibition [6]
O=C(/C=C/c1cccc([N+](=O)[O-])c1)Nc1cccnc1	7.55%	-1.35%	38.9%	-11.8%	29.9%	24.1%
C(=N/Nc1ccccc1)/c1ccco1	31.6%	-1%	-2.05%	13.7%	12.5%	54.9%
COc1ccc(/C=C/C(=O)C(CN(C)C)CN(C)C)cc1OC	-0.95%	-6.7%	-25.2%	-4.8%	-6.55%	-16.4%
Cc1ccccc1N(C)S(=O)(=O)c1ccccc1[N+](=O)[O-]	-12%	-41.5%	8.45%	-5.6%	20.2%	-10.2%
COC(=O)c1cc(-c2ccccc2Cl)n2c(N)nnc2n1	21.6%	-3.1%	32.6%	-6.2%	-20.3%	7.1%
O=S1(=O)CC2C3CC(Oc4ccccc4)C(C3)C2C1 (configuration not stated)	-9.85%	-6.35%	-4.2%	-20.9%	-26.6%	-6.5%
O=C1c2ccccc2C(=O)c2c3c(cc([N+](=O)[O-])c21)OCO3	-18.2%	12.1%	9.05%	25.7%	-3%	-9.75%
COc1ccc2c(=O)c(O)c(-c3ccc(OC)c(OC)c3)oc2c1	12.7%	5.35%	-18.6%	-9.1%	-1.25%	18.4%
Cc1c(N)nc(C(CC(N)=O)NCC(N)C(N)=O)nc1C(=O)NC(C(=O)NC(C)C(O)C(C)C(=O)NC(C(=O)NCCc1nc(-c2nc(C(=O)NCCC[S+](C)CC(N)=O)cs2)cs1)C(C)O)C(OC1OC(CO)C(O)C(O)C1OC1OC(CO)C(O)C(OC(N)=O)C1O)c1cnc[nH]1 (configuration not stated)	63.9%	58.9%	71.7% (active)	56.9%	80% (active)	75.7% (active)
CCC1CN2N=Cc3ccccc3C2=N1 (configuration not stated)	-13.7%	5.35%	-5%	-43.5%	-22.7%	-15.8%
NC(=O)N/N=C/c1ccc(O)cc1	5.15%	-1.15%	1%	-11.1%	-3.85%	-1.5%
COc1ccc(-c2cc3cc(Cl)cc(Cl)c3oc2=O)cc1OC	-13.6%	-8.6%	-17.8%	-4.85%	-3.25%	-16.1%
CCNc1nc2c(ncn2C2CC(O)C(COP(=O)(O)O)O2)c(=O)[nH]1 (configuration not stated)	18.9%	15.2%	27.3%	11.8%	13.2%	-16.1%
CCOC([O-])=N/C(=N/[n+]1ccc(C)cc1)c1ccccc1	8.35%	5.55%	-3.45%	-16.1%	-15.1%	-12.5%
O=C(NNC(=O)c1cccc(Br)c1)c1ccccc1	4.05%	-37.6%	-0.1%	5.65%	-7.15%	-3.15%
Cc1ccc(S(=O)(=O)/C=C(\I)c2ccc([N+](=O)[O-])cc2)cc1	98.8% (active)	99.2% (active)	99.3% (active)	98.8% (active)	98.9% (active)	99.1% (active)
CC1(C)NC(c2ccccc2)c2ccsc2-n2cccc21 (configuration not stated)	-27.7%	-29.7%	-15.7%	18.9%	-9.85%	-8.6%
CCC1C(C#N)(C#N)C1(C#N)C#N	-4.7%	21.8%	7.45%	0.35%	1.45%	12.2%

Reference: PubChem BioAssay (NCI)
